# Source: the supplement of paper PMC12282887
# ± gives the standard deviation of the averaged measurements.
# Assays:
# Assay in all cases: promoter activity interaction Z-score (Lux/OD deviation from empty-vector control); higher = stronger promoter induction by the compound
# [1] = tested on: E. coli BW25113 acrABp lux reporter
# Summary of the method: (§1)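 At 37°C, E. coli BW25113 reporter cultures in 40 µl LB Lennox in 384-well plates were read for OD600 and luminescence every 30 min for 12 h. Windows were 0–8 h for wild type and 1–9 h for deletion strains, and wells under 10% of the median growth value were removed. The score is the Z-transformed residual of growth-normalised luminescence against a control fit.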
# [2] = tested on: E. coli BW25113 micFp lux reporter
# Summary of the method: as §1
# [3] = tested on: E. coli BW25113 ompFp lux reporter
# Summary of the method: as §1
# [4] = tested on: E. coli BW25113 robp lux reporter
# Summary of the method: as §1
# [5] = tested on: E. coli BW25113 soxSp lux reporter
# Summary of the method: as §1
# [6] = tested on: E. coli BW25113 tolCp lux reporter
# Summary of the method: as §1
# [7] = 11.9 µg/ml, genetic background: wild type
# [8] = 11.9 µg/ml, genetic background: ΔmarA
# [9] = 11.9 µg/ml, genetic background: Δrob
# [10] = 11.9 µg/ml, genetic background: ΔsoxS
# [11] = 23.7 µg/ml, genetic background: wild type
# [12] = 23.7 µg/ml, genetic background: ΔmarA
# [13] = 23.7 µg/ml, genetic background: Δrob
# [14] = 23.7 µg/ml, genetic background: ΔsoxS
# [15] = 47.4 µg/ml, genetic background: wild type
# [16] = 47.4 µg/ml, genetic background: ΔmarA
# [17] = 47.4 µg/ml, genetic background: Δrob
# [18] = 47.4 µg/ml, genetic background: ΔsoxS
# [19] = 94.8 µg/ml, genetic background: wild type
# [20] = 94.8 µg/ml, genetic background: ΔmarA
# [21] = 94.8 µg/ml, genetic background: Δrob
# [22] = 94.8 µg/ml, genetic background: ΔsoxS
structure (smiles),measurement,setting,value
NCCc1ccc(O)c(O)c1 [Dopamine],promoter activity interaction Z-score,[1]; [7],0.174 ± 0.27
same,promoter activity interaction Z-score,[1]; [8],-0.87 ± 0.6
same,promoter activity interaction Z-score,[1]; [9],-0.259 ± 0.25
same,promoter activity interaction Z-score,[1]; [10],0.316 ± 0.49
same,promoter activity interaction Z-score,[1]; [11],-0.0683 ± 0.28
same,promoter activity interaction Z-score,[1]; [12],-0.0201 ± 0.65
same,promoter activity interaction Z-score,[1]; [13],-0.428 ± 0.0062
same,promoter activity interaction Z-score,[1]; [14],-0.0876 ± 0.18
same,promoter activity interaction Z-score,[1]; [15],0.18 ± 0.084
same,promoter activity interaction Z-score,[1]; [16],-1.12 ± 0.53
same,promoter activity interaction Z-score,[1]; [17],-0.499 ± 0.094
same,promoter activity interaction Z-score,[1]; [18],-0.0203 ± 0.46
same,promoter activity interaction Z-score,[1]; [19],-0.304 ± 0.4
same,promoter activity interaction Z-score,[1]; [20],-0.754 ± 0.56
same,promoter activity interaction Z-score,[1]; [21],-0.623 ± 0.094
same,promoter activity interaction Z-score,[1]; [22],-0.852 ± 0.031
same,promoter activity interaction Z-score,[2]; [7],-0.0957 ± 0.4
same,promoter activity interaction Z-score,[2]; [8],-0.00669 ± 0.09
same,promoter activity interaction Z-score,[2]; [9],-0.0714 ± 0.048
same,promoter activity interaction Z-score,[2]; [10],-0.289 ± 0.13
same,promoter activity interaction Z-score,[2]; [11],0.149 ± 0.39
same,promoter activity interaction Z-score,[2]; [12],0.0171 ± 0.089
same,promoter activity interaction Z-score,[2]; [13],-0.0648 ± 0.13
same,promoter activity interaction Z-score,[2]; [14],-0.0534 ± 0.087
same,promoter activity interaction Z-score,[2]; [15],-0.077 ± 0.31
same,promoter activity interaction Z-score,[2]; [16],-0.0143 ± 0.025
same,promoter activity interaction Z-score,[2]; [17],-0.12 ± 0.027
same,promoter activity interaction Z-score,[2]; [18],-0.221 ± 0.014
same,promoter activity interaction Z-score,[2]; [19],-0.3274 ± 0.00091
same,promoter activity interaction Z-score,[2]; [20],0.0328 ± 0.11
same,promoter activity interaction Z-score,[2]; [21],-0.149 ± 0.093
same,promoter activity interaction Z-score,[2]; [22],-0.745 ± 0.067
same,promoter activity interaction Z-score,[3]; [7],0.401 ± 0.57
same,promoter activity interaction Z-score,[3]; [8],-0.363 ± 0.16
same,promoter activity interaction Z-score,[3]; [9],-0.182 ± 0.48
same,promoter activity interaction Z-score,[3]; [10],-0.36 ± 0.38
same,promoter activity interaction Z-score,[3]; [11],-0.18 ± 0.33
same,promoter activity interaction Z-score,[3]; [12],0.285 ± 0.88
same,promoter activity interaction Z-score,[3]; [13],-0.131 ± 0.68
same,promoter activity interaction Z-score,[3]; [14],-0.722 ± 0.37
same,promoter activity interaction Z-score,[3]; [15],0.112 ± 0.24
same,promoter activity interaction Z-score,[3]; [16],-0.55 ± 0.36
same,promoter activity interaction Z-score,[3]; [17],-0.52 ± 0.2
same,promoter activity interaction Z-score,[3]; [18],-0.843 ± 0.13
same,promoter activity interaction Z-score,[3]; [19],-0.811 ± 0.18
same,promoter activity interaction Z-score,[3]; [20],-0.358 ± 0.12
same,promoter activity interaction Z-score,[3]; [21],-0.473 ± 0.64
same,promoter activity interaction Z-score,[3]; [22],-1.22 ± 0.11
same,promoter activity interaction Z-score,[4]; [7],0.58 ± 0.43
same,promoter activity interaction Z-score,[4]; [8],-0.0165 ± 0.28
same,promoter activity interaction Z-score,[4]; [9],-0.285 ± 0.42
same,promoter activity interaction Z-score,[4]; [10],-0.285 ± 0.27
same,promoter activity interaction Z-score,[4]; [11],0.285 ± 0.52
same,promoter activity interaction Z-score,[4]; [12],1.42 ± 1.2
same,promoter activity interaction Z-score,[4]; [13],-0.0375 ± 0.68
same,promoter activity interaction Z-score,[4]; [14],0.593 ± 1.6
same,promoter activity interaction Z-score,[4]; [15],0.737 ± 0.14
same,promoter activity interaction Z-score,[4]; [16],-0.645 ± 0.12
same,promoter activity interaction Z-score,[4]; [17],-0.805 ± 0.17
same,promoter activity interaction Z-score,[4]; [18],-1.1 ± 0.16
same,promoter activity interaction Z-score,[4]; [19],-0.828 ± 0.0096
same,promoter activity interaction Z-score,[4]; [20],0.583 ± 0.9
same,promoter activity interaction Z-score,[4]; [21],-1.32 ± 0.2
same,promoter activity interaction Z-score,[4]; [22],-2.04 ± 0.13
same,promoter activity interaction Z-score,[5]; [7],0.474 ± 0.25
same,promoter activity interaction Z-score,[5]; [8],-0.0183 ± 0.11
same,promoter activity interaction Z-score,[5]; [9],-0.0377 ± 0.026
same,promoter activity interaction Z-score,[5]; [10],-0.0441 ± 0.24
same,promoter activity interaction Z-score,[5]; [11],0.394 ± 0.015
same,promoter activity interaction Z-score,[5]; [12],0.0576 ± 0.031
same,promoter activity interaction Z-score,[5]; [13],-0.0399 ± 0.15
same,promoter activity interaction Z-score,[5]; [14],-0.277 ± 0.03
same,promoter activity interaction Z-score,[5]; [15],0.201 ± 0.11
same,promoter activity interaction Z-score,[5]; [16],-0.0617 ± 0.12
same,promoter activity interaction Z-score,[5]; [17],-0.00712 ± 0.2
same,promoter activity interaction Z-score,[5]; [18],-0.3 ± 0.13
same,promoter activity interaction Z-score,[5]; [19],-0.211 ± 0.15
same,promoter activity interaction Z-score,[5]; [20],-0.1512 ± 0.0014
same,promoter activity interaction Z-score,[5]; [21],-0.176 ± 0.19
same,promoter activity interaction Z-score,[5]; [22],-0.581 ± 0.061
same,promoter activity interaction Z-score,[6]; [7],0.393 ± 0.4
same,promoter activity interaction Z-score,[6]; [8],-0.496 ± 0.057
same,promoter activity interaction Z-score,[6]; [9],-0.398 ± 0.89
same,promoter activity interaction Z-score,[6]; [10],0.889 ± 0.7
same,promoter activity interaction Z-score,[6]; [11],0.663 ± 0.58
same,promoter activity interaction Z-score,[6]; [12],0.117 ± 0.58
same,promoter activity interaction Z-score,[6]; [13],-0.413 ± 0.2
same,promoter activity interaction Z-score,[6]; [14],-0.0415 ± 0.32
same,promoter activity interaction Z-score,[6]; [15],-0.164 ± 0.13
same,promoter activity interaction Z-score,[6]; [16],-0.559 ± 0.79
same,promoter activity interaction Z-score,[6]; [17],-0.226 ± 0.6
same,promoter activity interaction Z-score,[6]; [18],-0.165 ± 0.64
same,promoter activity interaction Z-score,[6]; [19],-0.754 ± 0.24
same,promoter activity interaction Z-score,[6]; [20],-0.55 ± 0.46
same,promoter activity interaction Z-score,[6]; [21],-0.192 ± 0.73
same,promoter activity interaction Z-score,[6]; [22],-1 ± 0.74
